# According to PubChem BioAssay AID2559 (National Center for Advancing Translational Sciences (NCATS), 2010):
# The list shows a part of the results. Where a call stands in place of a potency, no number is given. The source made the active and inactive calls.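 Rule for the calls: active = compounds giving a full or partial concentration-response curve, as inhibitors or activators; inconclusive = weak, top-dose-only or unclear curve responses; inactive = no response at any tested dose.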
# Target: Pyruvate kinase (Leishmania mexicana) (UniProt Q27686)
# Sequence (Q27686 whole entry, looked up): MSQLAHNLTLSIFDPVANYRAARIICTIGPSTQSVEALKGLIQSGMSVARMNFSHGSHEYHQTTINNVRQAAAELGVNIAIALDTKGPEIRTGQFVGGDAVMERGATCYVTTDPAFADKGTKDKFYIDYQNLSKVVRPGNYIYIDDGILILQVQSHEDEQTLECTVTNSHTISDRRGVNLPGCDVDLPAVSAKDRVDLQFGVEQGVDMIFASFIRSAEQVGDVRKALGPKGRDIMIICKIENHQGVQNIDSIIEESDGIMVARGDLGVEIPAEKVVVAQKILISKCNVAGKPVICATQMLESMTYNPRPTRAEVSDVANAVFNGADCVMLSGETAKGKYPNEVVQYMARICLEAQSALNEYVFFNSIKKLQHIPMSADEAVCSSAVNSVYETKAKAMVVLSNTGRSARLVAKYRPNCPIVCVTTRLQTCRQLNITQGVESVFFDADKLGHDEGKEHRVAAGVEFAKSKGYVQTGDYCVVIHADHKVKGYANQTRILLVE
# Assay: Confirmation Assay for Inhibitors of Leishmania Mexicana Pyruvate Kinase (LmPK)
# Details: purified LmPK, Kinase-Glo ATP luminescence, 1 h; series mostly up to 57.5 µM
# Text: NIH Chemical Genomics Center [NCGC] Malcolm Walkinshaw, Hugh Morgan, Linda Gilmore University of Edinburgh, UK MLPCN Grant: 1 R03 MH085697-01 NCGC Assay Overview: Pyruvate kinase (L. Mexicana) (LmPK) enzyme was supplied as a highly purified (>95% pure) sulphate-free preparation from University of Edinburgh, UK and assayed for its ability to generate ATP from ADP using phosphoenolpyruvate (PEP) as a substrate. ATP generation was detected in a coupled reaction by luciferase-mediated luminescence, an ATP-dependent process. […] The enzyme was assayed at an intermediate level of activity to screen for both inhibitors and activators.
# NCGC Assay Protocol Summary: Three uL of enzyme mix (kept on ice) in assay buffer (50 mM Imidazole pH7.2, 50 mM KCl, 7 mM MgCl2, 0.01% Tween 20, 0.05% BSA) containing PEP (0.5 mM final concentration) and LmPK (0.1 nM final concentration) was dispensed into white solid bottom 1,536 well microtiter plates. 23 nL of compound were delivered by a pin tool and 1 uL of ADP mix in assay buffer (r.t; 0.1 mM final ADP concentration) was added. Plates were incubated at room temperature for 1 hour. Two uL of detection mix (Kinase-Glo, Promega; at 4 degree Celsius protected from light) was added and luminescence read by a ViewLux (Perkin Elmer) at 1 second exposure/plate. Data were normalized to the uninhibited and AC100 inhibition (no enzyme). To monitor activation, the first column contained a five-fold concentration of LmPK (0.5 nM).
row,SMILES,Potency
1,COc1ccc(-c2cc(C(F)(F)F)nc(NCc3cccnc3)n2)cc1,inactive
2,CN1CC(c2ccccc2)C2(COc3ccccc3C2=O)C12C(=O)Nc1ccccc12 (configuration not stated),inactive
3,COc1ccc(C(=O)C[n+]2ccc(N)c(C)c2C)cc1,inactive
4,CC(=O)N(C1=C(Cl)C(=O)c2ccccc2C1=O)c1ccc(C(=O)O)cc1,2.59 µM (active)
5,COc1ccc(-c2cn3ccc(C)cc3n2)cc1,9.19 µM (active)
6,Cn1cc(CN2CCCCC2c2ccccn2)c(-c2ccc3c(c2)OCCO3)n1 (configuration not stated),inactive
7,COCCN(C(=O)c1ccco1)c1nnc(-c2ccc(OC)cc2)s1,inactive
